Compound activity from PubChem BioAssay.
PAFAH1B2 FP inh – inhibitors of human PAFAH1B2; P68402; recombinant PAFAH1B2, FP-rhodamine activity probe, fluorescence polarization; inhibition, % at 3.39 µM; actives 1.2% (n = 340,000); AID 492953;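 active = inhibition above the mean of all tested compounds plus 3 SD, cut at about 24% in these data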;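 also: 0% = enzyme with DMSO and 100% = wells lacking PAFAH1B2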
Target sequence (P68402 whole entry, looked up): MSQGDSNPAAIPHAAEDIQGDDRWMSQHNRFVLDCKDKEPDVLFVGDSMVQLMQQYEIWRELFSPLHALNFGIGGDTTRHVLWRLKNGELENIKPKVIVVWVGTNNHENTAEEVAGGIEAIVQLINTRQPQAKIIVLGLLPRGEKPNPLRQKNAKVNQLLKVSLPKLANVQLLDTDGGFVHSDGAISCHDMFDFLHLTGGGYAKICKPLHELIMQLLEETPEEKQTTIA
PAFAH2 FP inh – PAFAH2 (human) inhibition | Q99487 | recombinant PAFAH2, FP-rhodamine activity probe, fluorescence polarization | actives 0.99% (n = 340,000) | inhibition, % at 3.39 µM;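 active = inhibition above the mean over all tested compounds plus 3 SD, cut at about 30% in these data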;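 also: inhibitors block probe labeling of enzyme so polarization drops; 0% = enzyme with DMSO and 100% = wells lacking PAFAH2 protein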
TCR-CD3 inh – inhibitors of human TCR-CD3 interaction; actives 0.37% (n = 360,000); inhibition, % at 9.4 µM; TAMRA-labeled TCR probe fluorescence, biochemical; AID 651800;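 also: recombinant mutant TCR 2C K166C tagged with TAMRA read by polarization; 0% = receptor in buffer alone and 100% = receptor with positive control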
pPAFAH inh – pPAFAH (human) enzyme inhibition | recombinant pPAFAH, FP-rhodamine probe fluorescence polarization | actives 1.5% (n = 330,000) | inhibition, % at 3.39 µM;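 active = inhibition above the mean inhibition across the screen plus 3 SD, cut at about 25% in these data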;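 also: inhibitors block binding of the rhodamine activity-based probe so polarization drops; 0% = enzyme with DMSO and 100% = wells lacking pPAFAH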
Target sequence (Q13093 whole entry, looked up): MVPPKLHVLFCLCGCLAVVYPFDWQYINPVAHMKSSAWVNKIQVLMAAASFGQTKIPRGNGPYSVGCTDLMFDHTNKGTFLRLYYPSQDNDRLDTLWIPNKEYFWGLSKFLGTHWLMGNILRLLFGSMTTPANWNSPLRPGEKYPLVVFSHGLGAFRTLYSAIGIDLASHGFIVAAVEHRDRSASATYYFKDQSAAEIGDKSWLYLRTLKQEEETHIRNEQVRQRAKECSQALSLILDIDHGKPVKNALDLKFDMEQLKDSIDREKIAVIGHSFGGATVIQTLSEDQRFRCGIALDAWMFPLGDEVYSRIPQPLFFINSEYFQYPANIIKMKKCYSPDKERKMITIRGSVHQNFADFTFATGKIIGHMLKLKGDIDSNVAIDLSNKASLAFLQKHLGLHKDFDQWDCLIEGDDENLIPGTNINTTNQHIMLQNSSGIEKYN
PAFAH1B3 inh – inhibitors of human PAFAH1B3; Q15102; recombinant PAFAH1B3, FP-rhodamine probe, fluorescence polarization; inhibition, % at 3.39 µM; actives 0.28% (n = 340,000); AID 492972;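 active = inhibition above the screen-wide average of all tested compounds plus 3 SD, cut at about 25% in these data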;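 also: 0% = enzyme with DMSO only and 100% = wells lacking PAFAH1B3 protein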
PAFAH2 FP conf – confirmation of human PAFAH2 inhibitors | shares compounds with PAFAH2 FP inh | recombinant PAFAH2, FP-rhodamine activity probe, fluorescence polarization | inhibition, % at 3.39 µM | actives 65% (n = 2,300) | AID 493030;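 active = mean inhibition over three repeats above a set limit taken from the earlier primary screen, cut at about 30% in these data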;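 also: inhibitor blocks binding of rhodamine activity probe so polarization falls; 0% = enzyme with DMSO and 100% = wells lacking PAFAH2 protein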
PAFAH1B3 conf FP – PAFAH1B3 (human) inhibition, confirmed; actives 30% (n = 390); shares compounds with PAFAH1B3 inh; AID 493032; recombinant PAFAH1B3, FP-Rh activity-based probe, fluorescence polarization; inhibition, % at 3.39 µM;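 active = average inhibition over triplicate runs above the hit cutoff set in the earlier primary screen, cut at about 25% in these data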;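 also: 0% = enzyme with DMSO and 100% = wells lacking PAFAH1B3 protein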
BSA TAMRA ctr – BSA probe counter-screen for TCR-CD3 inhibitors. shares compounds with TCR-CD3 inh. TAMRA-labeled BSA probe fluorescence counterscreen. inhibition, % at 9.4 µM. actives 10% (n = 1,200). AID 652035; in the data active = inhibition above about 23%;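 also: 0% = buffer low control and 100% = reference high control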
TCR-CD3 conf – TCR-CD3 interaction inhibition, confirmation. shares compounds with TCR-CD3 inh. TAMRA-labeled TCR probe fluorescence binding assay. inhibition, % at 9.4 µM. actives 48% (n = 1,200). AID 652036
* = called active by the depositor; / = not tested or not shown. In the library only some 2.7% were active in any assay of this set; here they are far more common. Rule as the data show it, unless noted: active = inhibition above about 19%; inactive = the rest.

SMILES | PAFAH1B2 FP inh | PAFAH2 FP inh | TCR-CD3 inh | pPAFAH inh | PAFAH1B3 inh | PAFAH1B3 conf FP | others
O=C(Cn1ncc(Cl)c(Cl)c1=O)NCC1CCCCC1 | 4.7 | 7.3 | 2.1 | 5.5 | -8.5 | /
C#C[C@]1(O)CC[C@H]2[C@@H]3CCc4cc(OC)ccc4[C@H]3CC[C@@]21C | -0.6 | 25.8 | 0.6 | -2.7 | 9.7 | /
Cc1cc(/C=C2/C(=N)N3C(=NC2=O)SN=C3S(C)(=O)=O)c(C)n1-c1ccccc1F | -6.1 | -9.3 | -0.7 | -7.5 | -5.6 | /
C=CC(=O)N=c1sc2ccccc2n1-c1ccccc1 | 9.3 | 1.1 | -0.2 | 7.4 | 55.4* | 47.3*
Cc1ccc(Nc2cc(C)c(O)c(C)c2)cc1 | 5.3 | 6.0 | 1.6 | -1.7 | 12.1 | /
COCc1cc(N2CCN(C(=O)OC(C)(C)C)C[C@@H]2C)ccc1N1CCN(Cc2ccccc2)[C@@H](C)C1 | / | / | 2.5 | / | / | /
CCCCCCC(=O)Nc1nc(C)c(-c2csc(Nc3ccc(Cl)cc3)n2)s1 | 20.9 | 23.9 | / | 12.6 | 28.0* | 12.7
O=C(COc1ccccc1/C=C\c1nc(O)c([N+](=O)[O-])c(=O)[nH]1)Nc1ccccc1 | 0.3 | 2.7 | 2.3 | / | -3.5 | /
CC(C)(C)c1ccc(/C=N/OCC(=O)NCc2ccccc2)cc1 | 23.0 | 4.7 | -0.4 | 5.1 | -3.3 | /
O=C(COC(=O)Cc1cccs1)NCC(=O)Nc1ccc(F)cc1 | 7.3 | 1.2 | -0.3 | 4.7 | 41.5* | 8.0
Cc1ccc(N(C)S(=O)(=O)c2c[nH]c3ccc([N+](=O)[O-])cc23)cc1 | 4.0 | -1.8 | -4.5 | 8.8 | 4.8 | /
CCOc1ccccc1NC(=O)C(=O)N/N=C/c1cc(Br)ccc1O | 5.1 | 10.3 | 27.9* | 26.3* | 4.2 | / | BSA TAMRA ctr=-9.9;TCR-CD3 conf=21.4*
NC(=O)CC[C@@H]1NC(=O)[C@H](CO)NC(=O)c2cc([N+](=O)[O-])cc(I)c2NCCCC[C@@H](C(N)=O)NC(=O)[C@H](Cc2ccc(O)cc2)NC1=O | / | / | / | -3.5 | / | /
C=CCn1c(NC(=O)c2ccccc2Cl)c(C#N)c2nc3ccccc3nc21 | 17.2 | 5.9 | 10.0 | 8.3 | 60.4* | 7.8
Cc1cccc(/C(N)=N/OC(=O)Cc2cccc3ccccc23)c1 | -1.7 | 1.0 | 2.3 | 4.5 | -0.4 | /
O=c1c(O)c(-c2ccc(O)cc2)oc2cc(O)cc(O)c12 | 10.9 | 1.9 | -6.2 | 20.5 | 29.6* | 24.1
CCN(CC)CCC(=O)N1C/C(=C/c2ccccc2)C(=O)/C(=C\c2ccccc2)C1 | 3.1 | 4.6 | 3.6 | / | 5.4 | /
O=C(COC(=O)c1ccc(OC(F)F)cc1)Nc1cccc(S(=O)(=O)NC2=NCCC2)c1 | -1.1 | 31.4* | 40.0* | 1.4 | 10.1 | / | PAFAH2 FP conf=18.6;BSA TAMRA ctr=3.5;TCR-CD3 conf=-1.0
O=C1C(Cl)=C(Nc2ccc(O)cc2)C(=O)c2ccccc21 | 13.4 | 9.0 | -2.5 | 0.7 | 26.9* | 18.0
O=C(CCCn1c(SCC(=O)c2ccc(O)c(O)c2)nc2ccccc2c1=O)NCC1CCCO1 (stereo unspecified) | 12.9 | 35.1* | 21.4* | 34.1* | 3.7 | / | PAFAH2 FP conf=10.7;BSA TAMRA ctr=-16.2;TCR-CD3 conf=39.5*
CC12CCC(C(=O)N(CSC(=S)N/N=C\c3ccccc3O)C1=O)C2(C)C (stereo unspecified) | 11.0 | 38.5* | 31.5* | 4.9 | 4.9 | / | PAFAH2 FP conf=25.0;BSA TAMRA ctr=-9.7;TCR-CD3 conf=20.1*
O=C1/C(=C/c2ccco2)SC(=S)N1c1cccnc1 | 6.6 | 31.9* | 28.3* | / | 14.5 | / | PAFAH2 FP conf=18.2;BSA TAMRA ctr=-7.7;TCR-CD3 conf=22.7*
Cc1ccc(C2(c3ccc(C)cc3)CC2C(=O)NC(C)C)cc1 (stereo unspecified) | 0.9 | -11.5 | -5.2 | / | 12.7 | /
CCOc1ccccc1C=NNC(=O)C(=O)NN=Cc1ccccc1OCC | 4.1 | 0.3 | 6.7 | / | -4.5 | /
COc1cccc(-c2nc(CS(=O)(=O)CC(=O)Nc3ccccc3Br)c(C)o2)c1 | 6.8 | 7.9 | 1.3 | 4.3 | 2.7 | /
SMILES | PAFAH1B2 FP inh | PAFAH2 FP inh | TCR-CD3 inh | pPAFAH inh | PAFAH1B3 inh | PAFAH1B3 conf FP | others
O=C(O)c1ccc(CSc2nnnn2-c2ccc(F)cc2)cc1 | -0.1 | 5.6 | 6.4 | 1.6 | 5.3 | /
Oc1ccc(/C=N/N=C/c2ccc(O)c(O)c2)cc1O | -0.4 | 54.0* | 50.9* | 8.6 | -2.8 | / | PAFAH2 FP conf=13.7;BSA TAMRA ctr=-7.3;TCR-CD3 conf=67.4*
Cc1ccc(C2=NC(=O)/C(=C/c3cc(O)c(O)c(Br)c3)S2)cc1 | 36.6* | 78.0* | 33.3* | / | 47.7* | / | BSA TAMRA ctr=-9.9;TCR-CD3 conf=46.7*
COC(=O)N/N=C1/C/C(=N\NC(=O)OC)c2ccccc21 | 2.9 | 18.3 | 0.5 | 3.7 | 38.4* | 16.3
Nc1ccc(-c2nnnn2-c2ccc(N)cc2)cc1 | 4.1 | 0.9 | 3.6 | 6.7 | 5.4 | /
CCn1c(SCC(=O)c2ccc(O)c(O)c2)nnc1-c1ccccc1OC | 5.5 | 42.3* | 28.8* | 29.2* | 12.4 | / | PAFAH2 FP conf=25.7;BSA TAMRA ctr=-0.8;TCR-CD3 conf=31.4*
C/C(=N\Nc1ccc(Cl)c(C(=O)O)c1)c1cccs1 | 11.4 | 7.9 | -0.1 | 14.0 | 9.8 | /
O=C(CN(c1cccc(Br)c1)S(=O)(=O)c1ccccc1)N/N=C/c1cc([N+](=O)[O-])ccc1O | / | / | 29.6* | 24.6* | / | / | BSA TAMRA ctr=-15.9;TCR-CD3 conf=28.1*
c1ccc2c(c1)-c1nc3ccccc3cc1C2N1CCOCC1 (stereo unspecified) | 2.5 | 4.0 | -1.2 | / | 5.0 | /
O=C(c1cc(-c2ccc(F)cc2)no1)N1CCN(Cc2ccc3c(c2)OCO3)CC1 | -1.6 | 8.4 | -6.8 | 3.2 | 6.1 | /
COc1ccc2[nH]c3c4c(ccc3c2c1)C(=O)C=CC4=O | 17.0 | 16.4 | 1.0 | / | 37.0* | 17.4
N#CCC(=O)Nc1ccc(C(=O)OCC(=O)NC2CCCc3ccccc32)cc1 (stereo unspecified) | -5.7 | 42.8* | 19.6* | 2.0 | -3.2 | / | PAFAH2 FP conf=37.9*;BSA TAMRA ctr=6.4;TCR-CD3 conf=2.3
Cc1cnc(C=NNC(N)=S)c2cccc(N)c12 | 9.3 | 17.8 | 28.9* | / | 34.4* | 51.4* | BSA TAMRA ctr=-4.3;TCR-CD3 conf=15.5
O=C(NCc1ccccc1)[C@@H]1CCCN1C(=O)[C@H]1CCCN1C(=O)c1cccc(F)c1 | / | / | -1.0 | / | / | /
Cc1ccc(S(=O)(=O)N(C)CC(=O)O/N=C(\N)c2cccnc2)cc1 | 6.5 | 2.6 | 7.0 | 0.2 | 5.0 | /
COc1ccccc1NC(=O)c1c(Nc2ccccc2C)sc(C(=O)Nc2cccc(Cl)c2)c1N | -6.4 | -64.1 | 20.9* | -7.4 | -33.9 | / | BSA TAMRA ctr=6.5;TCR-CD3 conf=11.7
CCOc1ccccc1/C=C\c1nc(O)c([N+](=O)[O-])c(=O)[nH]1 | 4.6 | -5.4 | 3.0 | 7.9 | 28.3* | 18.5
O=C(NCc1cccc(C(F)(F)F)c1)C1C(=O)Nc2ccccc2C(=O)N1Cc1ccccc1 (stereo unspecified) | / | / | 5.1 | / | / | /
COCc1cc(N2CCNC[C@@H]2C)ccc1N1C[C@@H](C)O[C@@H](C)C1 | / | / | 3.4 | / | / | /
CCOC(=O)c1ccc(NC(=S)N2CCCC(C)C2)cc1 (stereo unspecified) | 5.5 | -1.7 | -5.4 | -0.8 | -0.1 | /
COc1ccccc1C(=O)Nc1ccc2c(c1)C(=O)NC2=O | -1.6 | 2.9 | 2.4 | 4.5 | -6.1 | /
Cc1ccc(NS(=O)(=O)c2cc(C(=O)O)ccc2Cl)cc1 | 19.8 | -0.2 | 0.4 | 0.4 | 0.0 | /
CN=c1scc(-c2cccs2)n1/N=C/c1ccccc1O | 4.7 | 0.9 | 12.7 | 5.6 | 5.6 | /
CCCCNC(=O)C1(C)CCN1C(=O)c1ccc(OC)c(F)c1 (stereo unspecified) | / | / | 4.4 | / | / | /
